# Records with an inconclusive call do not appear. Where a call stands in place of a potency, no number is given. Active and inactive are the calls of the source. Calls come from the whole dose curve; as a rule, active = well fitted inhibition curve with a large enough effect; inconclusive = small, poorly fitted or top-dose-only effect; inactive = flat fitted curve, though single readings scatter.
# System: SC27B
# Experiment: qHTS profiling for inhibitors of Plasmodium falciparum proliferation (AID 504749); note: nearly all actives have a fitted effect of over 60% in size
# Conditions: P. falciparum in erythrocytes, SYBR Green DNA, 72 h; series mostly up to 28.7 µM
# How it was run: (§1)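 P. falciparum-infected erythrocytes (0.3% parasitemia, 2.5% hematocrit) incubated with compound 72 h at 37 C, 5% CO2. Parasite DNA detected by SYBR Green after lysis, overnight at room temperature; normalised to 0.29 uM artemisinin and DMSO.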
# Potency is the fitted concentration of half-maximal effect.
row,SMILES,Potency
1,C[C@](N)(Cc1ccc(O)cc1)C(=O)O,inactive
2,CC(=O)c1ccc2c(c1)N(CCCN(C)C)c1ccccc1S2,inactive
3,CSc1ccc2c(c1)N(CCC1CCCCN1C)c1ccccc1S2 (configuration not stated),12.6 µM (active)
4,NC(=O)N/N=C/c1ccc([N+](=O)[O-])o1,12.6 µM (active)
5,CCCn1cnc2c1c(=O)n(CCCCC(C)=O)c(=O)n2C,inactive
6,CCN(CC)CCSC(=O)C(c1ccccc1)c1ccccc1,inactive
7,CCN(CC)CCNC(=O)c1c(C)[nH]c(/C=C2\C(=O)Nc3ccc(F)cc32)c1C,12.6 µM (active)
8,CNCCCC1c2ccccc2C=Cc2ccccc21,inactive
9,CC1=C(CC(=O)O)c2cc(F)ccc2/C1=C\c1ccc(S(C)=O)cc1 (configuration not stated),inactive
10,COCCOC(=O)C1=C(C)NC(C)=C(C(=O)OC/C=C/c2ccccc2)C1c1cccc([N+](=O)[O-])c1 (configuration not stated),10 µM (active)
11,C=Cc1c(C)c2cc3[nH]c(cc4nc(cc5nc(cc1[nH]2)C(C)=C5CCC(=O)O)C(CCC(=O)O)=C4C)c(C)c3C=C,inactive
12,CN(C)CCN(Cc1ccccc1)c1ccccn1,inactive
13,OCc1cc(C(O)CNCCCCCCOCCCCc2ccccc2)ccc1O (configuration not stated),inactive
14,O=C(O)CN1C(=O)c2cccc3cccc(c23)C1=O,inactive
15,COC(=O)C1=C(C)NC(C)=C(C(=O)OC)C1c1ccccc1[N+](=O)[O-],inactive
16,CC1=C(/C=C/C(C)=C/C=C/C(C)=C/C(=O)O)C(C)(C)CCC1,inactive
17,CCCCN(CCCC)CC(O)c1cc(Cl)cc2c1-c1ccc(Cl)cc1/C2=C/c1ccc(Cl)cc1 (configuration not stated),0.0112 µM (active)
18,CC(=O)Oc1ccc(C2(c3ccc(OC(C)=O)cc3)C(=O)Nc3ccccc32)cc1,inactive
19,Cc1c(O)cccc1C(=O)N[C@@H](CSc1ccccc1)[C@H](O)CN1C[C@H]2CCCC[C@H]2C[C@H]1C(=O)NC(C)(C)C,7.94 µM (active)
20,O=C1NC(=O)[C@@]2(CCOc3ccc(F)cc32)N1,inactive

# System: TAB109
# Experiment: as above
# Conditions: P. falciparum in erythrocytes, SYBR Green DNA, 72 h; series mostly up to 28.7 µM
# How it was run: as §1
row,SMILES,Potency
1,C[C@](N)(Cc1ccc(O)cc1)C(=O)O,inactive
2,CC(=O)c1ccc2c(c1)N(CCCN(C)C)c1ccccc1S2,inactive
3,CSc1ccc2c(c1)N(CCC1CCCCN1C)c1ccccc1S2 (configuration not stated),8.91 µM (active)
4,NC(=O)N/N=C/c1ccc([N+](=O)[O-])o1,12.6 µM (active)
5,CCCn1cnc2c1c(=O)n(CCCCC(C)=O)c(=O)n2C,inactive
6,CCN(CC)CCSC(=O)C(c1ccccc1)c1ccccc1,inactive
7,CCN(CC)CCNC(=O)c1c(C)[nH]c(/C=C2\C(=O)Nc3ccc(F)cc32)c1C,8.91 µM (active)
8,CNCCCC1c2ccccc2C=Cc2ccccc21,inactive
9,CC1=C(CC(=O)O)c2cc(F)ccc2/C1=C\c1ccc(S(C)=O)cc1 (configuration not stated),inactive
10,CC(CN1c2ccccc2Sc2ccccc21)N(C)C (configuration not stated),inactive
11,C=Cc1c(C)c2cc3[nH]c(cc4nc(cc5nc(cc1[nH]2)C(C)=C5CCC(=O)O)C(CCC(=O)O)=C4C)c(C)c3C=C,inactive
12,O=C(O)CN1C(=O)c2cccc3cccc(c23)C1=O,inactive
13,COC(=O)C1=C(C)NC(C)=C(C(=O)OC)C1c1ccccc1[N+](=O)[O-],inactive
14,CC1=C(/C=C/C(C)=C/C=C/C(C)=C/C(=O)O)C(C)(C)CCC1,inactive
15,CCCCN(CCCC)CC(O)c1cc(Cl)cc2c1-c1ccc(Cl)cc1/C2=C/c1ccc(Cl)cc1 (configuration not stated),0.0126 µM (active)
16,CC(=O)Oc1ccc(C2(c3ccc(OC(C)=O)cc3)C(=O)Nc3ccccc32)cc1,inactive
17,O=C1NC(=O)[C@@]2(CCOc3ccc(F)cc32)N1,inactive

# Reference: PubChem BioAssay (NCATS)
